Assay results taken from PubChem BioAssay (Tox21).
Values joined by “and” are separate entries in the source; they are usually repeats but may differ in a detail not shown here. Identical values can stand only once. Inconclusive results are not listed. Some compounds were tested as several samples or in several runs, with calls that do not always agree. Active and inactive are the calls of the source. Calls follow the shape of the dose curve; as a rule, active = well fitted curve in the direction sought with a large enough effect in the repeat runs; inconclusive = weak or mixed curves; inactive = no such curve, though single readings can be large; an effect the other way counts as inactive or inconclusive.

Molecular target: Luciferin 4-monooxygenase (Photinus pyralis) (UniProt P08659)
Assay: qHTS assay to identify small molecule inhibitors of firefly luciferase (AID 1224835); also: nearly all actives have a fitted effect of over 25% in size
Details: purified P. pyralis luciferase, luminescence inhibition; series mostly up to 115 µM; activity change, negative = inhibition: at the top concentration
In short: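 Inhibition of purified Photinus luciferase is measured by luminescence. Substrate levels (D-luciferin, ATP) sit at their KM values. Each compound is tested in a concentration series.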
% is scaled to controls: 0 for no effect and ±100 for the full control effect; potency is read from the fitted curve at half-maximal effect.

Luciferin 4-monooxygenase (Photinus pyralis), sequence (P08659 whole entry, looked up): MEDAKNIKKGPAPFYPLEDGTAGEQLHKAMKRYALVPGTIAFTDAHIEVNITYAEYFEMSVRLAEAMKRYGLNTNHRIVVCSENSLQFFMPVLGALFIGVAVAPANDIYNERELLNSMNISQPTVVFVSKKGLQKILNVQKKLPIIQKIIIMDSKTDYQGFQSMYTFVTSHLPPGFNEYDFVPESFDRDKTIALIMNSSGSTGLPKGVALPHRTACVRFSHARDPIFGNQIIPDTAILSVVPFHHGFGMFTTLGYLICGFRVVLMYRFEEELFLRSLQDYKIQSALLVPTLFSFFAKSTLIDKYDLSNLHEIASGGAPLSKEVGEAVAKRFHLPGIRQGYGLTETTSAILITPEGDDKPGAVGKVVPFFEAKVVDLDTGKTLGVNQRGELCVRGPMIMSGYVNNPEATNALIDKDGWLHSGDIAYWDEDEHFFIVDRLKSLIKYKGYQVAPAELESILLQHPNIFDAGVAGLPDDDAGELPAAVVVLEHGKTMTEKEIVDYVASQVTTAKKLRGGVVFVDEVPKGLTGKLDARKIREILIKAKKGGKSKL

Row | SMILES | activity change, negative = inhibition | Potency
1 | C[C@](N)(Cc1ccc(O)cc1)C(=O)O | 0.0392% [at 10.5 µM] (inactive) | 
2 | C1OCOCO1 | 1.09% (inactive) | 
3 | O=C1CCCCCCCCCCCN1 |  | inactive
4 | NC(=O)c1cn(Cc2c(F)cccc2F)nn1 | -2.52% [at 52.9 µM] (inactive) | 
5 | O=c1cc(-c2ccccc2)oc2ccccc12 |  | 7.97 µM (active) and 12.6 µM (active)
6 | CCN(CC)CCNC(=O)c1cc(S(C)(=O)=O)ccc1OC | -0.627% [at 52.9 µM] (inactive) | 
7 | OC[C@]1(O)OC[C@@H](O)[C@H](O)[C@@H]1O |  | inactive
8 | C=C1CC[C@H]2C[C@@H]1C2(C)C | -0.591% (inactive) | 
9 | CC(=O)OCC(=O)[C@@]1(O)CC[C@H]2[C@@H]3CCC4=CC(=O)CC[C@]4(C)[C@H]3C(=O)C[C@@]21C | -1.24% [at 52.9 µM] (inactive) | 
10 | CC(C)(O)C#CC(C)(C)O | 5.42% (inactive) | 
11 | COC(=O)[C@@H](N)Cc1ccc(O)c(O)c1 | 0.51% [at 52.9 µM] (inactive) | 
12 | CCN1CCC[C@H]1CNC(=O)c1c(O)c(Cl)cc(Cl)c1OC | 0.944% [at 52.9 µM] (inactive) | 
13 | COC(=O)C1=C(C)NC(C)=C(C(=O)OC)C1c1ccccc1[N+](=O)[O-] |  | 40 µM (active) and inactive
14 | Cc1[nH]c(=O)c(C#N)cc1-c1ccc2nccn2c1 | -1.93% [at 52.9 µM] (inactive) | 
15 | O=C1NC(=O)[C@@]2(CCOc3ccc(F)cc32)N1 | -3.5% [at 52.9 µM] (inactive) | 
16 | Nc1cc(=O)[nH]c(N)n1 | -0.0071% [at 52.9 µM] (inactive) | 
17 | O=C(O)CN(CCOCCOCCN(CC(=O)O)CC(=O)O)CC(=O)O | 0.561% [at 0.435 µM] (inactive) | 
18 | CC(C)(C)c1ccc(O)c(O)c1 |  | 32.8 µM (active) and 22.4 µM (active)
19 | Nc1ccc(S(=O)(=O)Nc2ccnn2-c2ccccc2)cc1 | 8.37% [at 23.6 µM] (inactive) | 
20 | CC(C)(c1ccc(O)cc1)c1ccc(O)cc1 |  | 39.5 µM (active) and 36.2 µM (active)
21 | O=c1n(CCO)c(=O)n(CCO)c(=O)n1CCO |  | inactive
22 | CCn1nc(C(=O)O)c(=O)c2cc3c(cc21)OCO3 | 0.272% [at 52.9 µM] (inactive) | 
23 | CN1CCC(=C2c3ccccc3CC(=O)c3sccc32)CC1 | -3.45% [at 52.9 µM] (inactive) | 
24 | CC(=O)OCC(CCn1cnc2cnc(N)nc21)COC(C)=O | -1.83% [at 52.9 µM] (inactive) | 
25 | CCO/C([O-])=N/c1c[n+](N2CCOCC2)no1 | -6.46% [at 52.9 µM] (inactive) | 
26 | CCN(CC)CCOCCOC(=O)C1(c2ccccc2)CCCC1 | 0.76% [at 52.9 µM] (inactive) | 
27 | COc1ccc(CCN(C)CCCC(C#N)(c2cc(OC)c(OC)c(OC)c2)C(C)C)cc1OC (stereo not drawn) | -1.71% [at 52.9 µM] (inactive) | 

Test system: not listed separately
Assay: qHTS assay to identify small molecule agonists of the constitutive androstane receptor (CAR) signaling pathway - cell viability counter screen (AID 1224836); also: nearly all actives have a fitted effect of over 45% in size
Details: HepG2-CYP2B6-hCAR viability, CellTiter-Fluor, 23 h, PK11195 added to every well; series mostly up to 92.4 µM; viability change, negative = cytotoxic: at the top concentration
In short: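 Multiplexed viability check: HepG2-CYP2B6-hCAR cells, 15-point compound dosing, 0.75 uM PK11195 final, 23 h at 37 C, CellTiter-Fluor fluorescence.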

Row | SMILES | viability change, negative = cytotoxic | Potency
28 | C[C@](N)(Cc1ccc(O)cc1)C(=O)O | 11.1% [at 8.39 µM] (inactive) | 
29 | C1OCOCO1 | -0.0463% (inactive) | 
30 | O=C1CCCCCCCCCCCN1 |  | inactive
31 | CCOC(=O)CC(C)=O | 2.22% (inactive) | 
32 | O=c1cc(-c2ccccc2)oc2ccccc12 |  | inactive
33 | CCN(CC)CCNC(=O)c1cc(S(C)(=O)=O)ccc1OC | 1.63% [at 42.5 µM] (inactive) | 
34 | OC[C@]1(O)OC[C@@H](O)[C@H](O)[C@@H]1O | -2.41% (inactive) | 
35 | CCCCC/C=C\CCC=O | 0.68% (inactive) | 
36 | C=C1CC[C@H]2C[C@@H]1C2(C)C | -0.608% (inactive) | 
37 | CC(=O)OCC(=O)[C@@]1(O)CC[C@H]2[C@@H]3CCC4=CC(=O)CC[C@]4(C)[C@H]3C(=O)C[C@@]21C | 6.26% [at 42.5 µM] (inactive) | 
38 | CC(C)(O)C#CC(C)(C)O | 1.59% (inactive) | 
39 | COC(=O)[C@@H](N)Cc1ccc(O)c(O)c1 | 4.53% [at 42.5 µM] (inactive) | 
40 | CC[N+](C)(C)c1cccc(O)c1 | 11.1% [at 42.5 µM] (inactive) | 
41 | CN(C)CCCN1c2ccccc2CCc2ccc(Cl)cc21 |  | 48.6 µM (active) and 29.8 µM (active)
42 | CCN1CCC[C@H]1CNC(=O)c1c(O)c(Cl)cc(Cl)c1OC | 2.13% [at 42.5 µM] (inactive) | 
43 | CCN(Cc1ccncc1)C(=O)C(CO)c1ccccc1 (stereo not drawn) | 9.81% [at 42.5 µM] (inactive) | 
44 | COC(=O)C1=C(C)NC(C)=C(C(=O)OC)C1c1ccccc1[N+](=O)[O-] | -0.702% [at 42.5 µM] (inactive) | 

Row | SMILES | viability change, negative = cytotoxic | Potency
45 | Cc1[nH]c(=O)c(C#N)cc1-c1ccc2nccn2c1 | 4.49% [at 42.5 µM] (inactive) | 
46 | O=C1NC(=O)[C@@]2(CCOc3ccc(F)cc32)N1 | 0.993% [at 42.5 µM] (inactive) | 
47 | Nc1cc(=O)[nH]c(N)n1 | 1.54% [at 42.5 µM] (inactive) | 
48 | O=C(O)CN(CCOCCOCCN(CC(=O)O)CC(=O)O)CC(=O)O | -0.739% [at 0.349 µM] (inactive) | 
49 | NCCc1cnc[nH]1 | 1.7% [at 42.5 µM] (inactive) | 
50 | Brc1c(NC2=NCCN2)ccc2nccnc12 | -0.0068% [at 42.5 µM] (inactive) | 
51 | CC(C)(C)c1ccc(O)c(O)c1 |  | inactive
52 | Nc1ccc(S(=O)(=O)Nc2ccnn2-c2ccccc2)cc1 | 4.16% [at 19 µM] (inactive) | 
53 | CC(C)(c1ccc(O)cc1)c1ccc(O)cc1 |  | inactive
54 | O=c1n(CCO)c(=O)n(CCO)c(=O)n1CCO |  | inactive
55 | CCn1nc(C(=O)O)c(=O)c2cc3c(cc21)OCO3 | 6.77% [at 42.5 µM] (inactive) | 
56 | CCCCOCCOCCOCc1cc2c(cc1CCC)OCO2 |  | inactive
57 | CN1CCC(=C2c3ccccc3CC(=O)c3sccc32)CC1 | -14.7% [at 42.5 µM] (inactive) | 
58 | CC(=O)OCC(CCn1cnc2cnc(N)nc21)COC(C)=O | 5.54% [at 42.5 µM] (inactive) | 
59 | CCO/C([O-])=N/c1c[n+](N2CCOCC2)no1 | 3.55% [at 42.5 µM] (inactive) | 
60 | CCN(CC)CCOCCOC(=O)C1(c2ccccc2)CCCC1 | -24.1% [at 42.5 µM] (inactive) | 

Test system: not listed separately
Assay: qHTS assay to identify small molecule antagonists of the constitutive androstane receptor (CAR) signaling pathway - cell viability counter screen (AID 1224837); also: nearly all actives have a fitted effect of over 45% in size
Details: HepG2-CYP2B6-hCAR viability, CellTiter-Fluor, 23 h, co-treated with 50 nM CITCO; series mostly up to 92.4 µM; activity change, negative = cytotoxicity: at the top concentration
In short: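 Fluorescence from CellTiter-Fluor served as the viability signal. Human hepatoma HepG2 cells stably bearing hCAR and CYP2B6-2.2kb received compound plus CITCO (50 nM final) for 23 hr.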

Row | SMILES | activity change, negative = cytotoxicity | Potency
61 | C[C@](N)(Cc1ccc(O)cc1)C(=O)O | 2.5% [at 8.39 µM] (inactive) | 
62 | C1OCOCO1 | -1.03% (inactive) | 
63 | O=C1CCCCCCCCCCCN1 |  | inactive
64 | CCOC(=O)CC(C)=O | -1.85% (inactive) | 
65 | NC(=O)c1cn(Cc2c(F)cccc2F)nn1 | 2.16% [at 42.5 µM] (inactive) | 
66 | O=c1cc(-c2ccccc2)oc2ccccc12 |  | inactive
67 | CCN(CC)CCNC(=O)c1cc(S(C)(=O)=O)ccc1OC | 8.95% [at 42.5 µM] (inactive) | 
68 | OC[C@]1(O)OC[C@@H](O)[C@H](O)[C@@H]1O |  | inactive
69 | CCCCC/C=C\CCC=O | 7.11% (inactive) | 
70 | C=C1CC[C@H]2C[C@@H]1C2(C)C | 1.97% (inactive) | 
71 | CC(=O)OCC(=O)[C@@]1(O)CC[C@H]2[C@@H]3CCC4=CC(=O)CC[C@]4(C)[C@H]3C(=O)C[C@@]21C | 2.73% [at 42.5 µM] (inactive) | 
72 | CC(C)(O)C#CC(C)(C)O | 3.19% (inactive) | 
73 | COC(=O)[C@@H](N)Cc1ccc(O)c(O)c1 | -4.45% [at 42.5 µM] (inactive) | 
74 | CC[N+](C)(C)c1cccc(O)c1 | 5.3% [at 42.5 µM] (inactive) | 
75 | CN(C)CCCN1c2ccccc2CCc2ccc(Cl)cc21 |  | 48.6 µM (active)
76 | CCN1CCC[C@H]1CNC(=O)c1c(O)c(Cl)cc(Cl)c1OC | 0.328% [at 42.5 µM] (inactive) | 
77 | CCN(Cc1ccncc1)C(=O)C(CO)c1ccccc1 (stereo not drawn) | -0.98% [at 42.5 µM] (inactive) | 

Row | SMILES | activity change, negative = cytotoxicity | Potency
78 | COC(=O)C1=C(C)NC(C)=C(C(=O)OC)C1c1ccccc1[N+](=O)[O-] | 1.22% [at 42.5 µM] (inactive) | 
79 | Cc1[nH]c(=O)c(C#N)cc1-c1ccc2nccn2c1 | 6.28% [at 42.5 µM] (inactive) | 
80 | O=C1NC(=O)[C@@]2(CCOc3ccc(F)cc32)N1 | 6.84% [at 42.5 µM] (inactive) | 
81 | Nc1cc(=O)[nH]c(N)n1 | 2.54% [at 42.5 µM] (inactive) | 
82 | O=C(O)CN(CCOCCOCCN(CC(=O)O)CC(=O)O)CC(=O)O | 4% [at 0.349 µM] (inactive) | 
83 | NCCc1cnc[nH]1 | 7.19% [at 42.5 µM] (inactive) | 
84 | Brc1c(NC2=NCCN2)ccc2nccnc12 | -2.54% [at 42.5 µM] (inactive) | 
85 | CC(C)(C)c1ccc(O)c(O)c1 |  | inactive
86 | Nc1ccc(S(=O)(=O)Nc2ccnn2-c2ccccc2)cc1 | 3.82% [at 19 µM] (inactive) | 
87 | CC(C)(c1ccc(O)cc1)c1ccc(O)cc1 |  | inactive
88 | O=c1n(CCO)c(=O)n(CCO)c(=O)n1CCO |  | inactive
89 | CCn1nc(C(=O)O)c(=O)c2cc3c(cc21)OCO3 | 0.448% [at 42.5 µM] (inactive) | 
90 | CCCCOCCOCCOCc1cc2c(cc1CCC)OCO2 |  | inactive
91 | CN1CCC(=C2c3ccccc3CC(=O)c3sccc32)CC1 | -30.9% [at 42.5 µM] (inactive) | 
92 | CC(=O)OCC(CCn1cnc2cnc(N)nc21)COC(C)=O | 2.5% [at 42.5 µM] (inactive) | 
93 | CCO/C([O-])=N/c1c[n+](N2CCOCC2)no1 | 4.7% [at 42.5 µM] (inactive) | 
